The source made the active and inactive calls. The calls were made as follows: active = hit-call score of the fitted dose curve at least 0.9, where 1 is the maximum; inactive = score below 0.9.
The compounds below were run against Heat shock factor protein 1 (Homo sapiens) (UniProt Q00613) (assay: ATG_HSE_CIS: Attagene CIS-FACTORIAL HepG2 Assay for human Heat Shock Transcription Factor 1 (HSE) (AID 2282953)). Conditions: HepG2 HSE cis-reporter, Attagene RNA transcription; actives raise or lower the signal.
Heat shock factor protein 1 (Homo sapiens), sequence (Q00613 whole entry, looked up): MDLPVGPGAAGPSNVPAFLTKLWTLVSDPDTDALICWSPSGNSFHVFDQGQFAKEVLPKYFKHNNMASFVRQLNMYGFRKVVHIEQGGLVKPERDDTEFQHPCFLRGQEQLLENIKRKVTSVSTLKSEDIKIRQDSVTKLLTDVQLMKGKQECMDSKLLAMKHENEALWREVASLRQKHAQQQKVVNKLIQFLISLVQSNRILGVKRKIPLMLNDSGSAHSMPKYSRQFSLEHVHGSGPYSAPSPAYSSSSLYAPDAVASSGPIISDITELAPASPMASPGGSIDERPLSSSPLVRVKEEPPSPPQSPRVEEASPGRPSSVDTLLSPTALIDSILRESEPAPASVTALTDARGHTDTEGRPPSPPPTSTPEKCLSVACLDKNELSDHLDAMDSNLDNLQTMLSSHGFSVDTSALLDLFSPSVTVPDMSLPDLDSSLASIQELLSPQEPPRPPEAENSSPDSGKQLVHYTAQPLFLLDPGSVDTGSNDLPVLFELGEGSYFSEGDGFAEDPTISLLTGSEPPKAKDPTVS
Description: ATG_CIS is a cell-based, multiplexed-readout assay that uses HepG2, a human liver cell line, with measurements taken at 24 hours after chemical dosing in a 24-well plate.ATG_HSE_CIS is one of 52 assay component(s) measured or calculated from the ATG_CIS assay. It is designed to make measurements of mRNA induction, a form of inducible reporter, as detected with fluorescence intensity signals by Reverse transcription polymerase chain reaction (RT-PCR) and Capillary electrophoresis technology.Data from the assay component ATG_HSE_CIS was analyzed into 1 assay endpoint. This assay endpoint, ATG_HSE_CIS, was analyzed with bidirectional fitting relative to DMSO as the negative control and baseline of activity. Using a type of inducible reporter, measures of mRNA for gain or loss-of-signal activity can be used to understand the reporter gene at the transcription factor-level as they relate to the gene HSF1. Furthermore, this assay endpoint can be referred to as a primary readout, because this assay has produced multiple assay endpoints where this one serves a reporter gene function. To generalize the intended target to other relatable targets, this assay endpoint is annotated to the dna binding intended target family, where the subfamily is heat shock protein.
Human liver HepG2 cells are transiently transfected with multiple reporter transcription units (MRTUs) in 6-well plates using FuGene 6 reagent (Roche; 3 ml FuGene/1 mg DNA). The MRTU constructs are regulated by a cis-regulating element (promoter). […] A major difference between the CIS and TRANS system is that in CIS activities of endogenous TFs are measured, whereas the TRANS assay evaluates changes in activities of exogenous, chimeric NR-Gal4 proteins. […] At the end of 24 hour incubation, total RNA was isolated using TriZol reagent (Invitrogen). The isolated RNA is then reverse-transcribed using oligo(dT) primer and Mo-MLV reverse transcriptase (Invitrogen) with DNAse I (Ambion) treatment for 30 min. The one-tenth of the produced cDNA was amplified by PCR using Taq DNA polymerase (Invitrogen) and two reporter sequence-specific primers. The PCR products were fluorescently labeled by primer extension with 6-arboxyfluorescein (6-FAM) 5'-labeled reporter sequence-specific primer (2 min at 95 C, 20 s at 68 C and 10 min at 72 C) and these products were digested with 5U of HpaI (New England Biolabs) for 2h at 37 C. The fragments were purified using Qiaquick PCR columns (Qiagen), analyzed on an ABI 3130xL genetic analyzer (Applied Biosystems) with peak positions identified by using a set of X-rhodamine (ROX)-labeled MapMarker1000 molecular weight standards (BioVentures). The raw capillary electrophoresis data was processed using Attagraph software (Attagene).

Compound | outcome | AC50
Cc1cc(=O)[nH]c(=O)[nH]1 | inactive | –
CCC(C)N (stereo not given) | inactive | –
CC1=C(O)C(=O)C(C)O1 (stereo not given) | inactive | –
Oc1ccc(-c2ccccc2)c(Cl)c1 | inactive | –
CC(C)(CO)COC(=O)C(C)(C)CO | inactive | –
CCOB(OCC)OCC | inactive | –
C=CCCCCCCCCO | inactive | –
O=C1c2ccccc2C(=O)c2cc(S(=O)(=O)O)ccc21 | inactive | –
CCN1CN(CC)CN(CC)C1 | – | 174 µM (active)
CC(=O)c1ccc(S(=O)(=O)NC(=O)NC2CCCCC2)cc1 | inactive | –
CCC(=O)C1CC(C(C)C)CC=C1C (stereo not given) | inactive | –
CCOC(=O)OC(=O)OCC | inactive | –
COc1nccnc1CC(C)C | inactive | –
CC1=CP(=O)(c2ccccc2)CC1 (stereo not given) | inactive | –
C/C=C/C=C/CCCCCCCO | – | 168 µM (active)
CC1OC(=O)C(C)OC1=O (stereo not given) | inactive | –
Cc1ccc(S(=O)(=O)N=C=O)cc1 | inactive | –
O=C(O)CC(C(=O)O)S(=O)(=O)O (stereo not given) | inactive | –
c1ccc2sc(SSN3CCOCC3)nc2c1 | – | 69.6 µM (active)
Cc1ccccc1CCO | inactive | –

Compound | outcome | AC50
CC1C(C)(C)C2=C(C(=O)CCC2)C1(C)C (stereo not given) | inactive | –
CCCCCCCCCCCCc1ccc(O)cc1 | inactive | –
CC(=O)OC(C)c1ccccc1 (stereo not given) | inactive | –
CCCCC1C(=O)N(c2ccccc2)N(c2ccccc2)C1=O | inactive | –
CCCC/C=C/C=C\C=O | – | 157 µM (active)
CC(=O)OC1CCCCC1 | inactive | –
CC(C)OC(=O)c1ccccc1 | inactive | –
N#Cc1ccc(C(c2ccc(C#N)cc2)n2cncn2)cc1 | inactive | –
CC(C)c1cc(C(C)C)cc(C(C)C)c1 | inactive | –
Cc1ccc2c(c1)CCCN2 | inactive | –
Cc1ccc([N+](=O)[O-])cc1N | inactive | –
CCC(C)C(=O)OCCc1ccccc1 (stereo not given) | inactive | –
CC(=O)CC(=O)Nc1ccccc1C | inactive | –
CCOC(=O)c1ccc(C)cc1 | inactive | –
COc1ccc(C(=O)c2ccccc2)c(O)c1 | inactive | –
CCc1occc(=O)c1O | inactive | –
O=C(O)CCC(=O)O | inactive | –
CC(C)CO | inactive | –
CC(C)CCCCCOC(=O)CS | inactive | –
C=C(C)C(=O)OCC(O)COc1ccc(C(C)(C)c2ccc(OCC(O)COC(=O)C(=C)C)cc2)cc1 (stereo not given) | – | 46.9 µM (active)

Reference: PubChem BioAssay (EPA / NIEHS)
